Assay results from PubChem BioAssay AID540276 (National Center for Advancing Translational Sciences (NCATS), 2011).
Where “and” joins values, the source holds several entries; their conditions need not be identical. Equal values may be shown once. Screen size: about 300,000 compounds; about 5,400 (1.8%) were called active. Another 28% or so got no clear call; they are omitted. The sample holds actives, similar compounds and a random draw of the others, so the mix is not that of the screen. Unmarked numbers belong to inactive results. Calls come from the whole dose curve; tested in HEK293 cells.

Assay: qHTS for inhibitors of binding or entry into cells for Marburg Virus
Settings: Marburg virus pseudotyped entry inhibition, cell reporter; series mostly up to 37.8 µM; activity change, negative = inhibition: at the top concentration
% is set by controls: 0 for no effect and ±100 for the full control effect; potency is the fitted concentration of half-maximal effect.

Point of comparison: `Cc1ccccc1CN1CCNC(=O)C1CC(=O)NCCC1=CCCCC1` (centres undefined), “activity change, negative = inhibition” value -26%. Against it:
- COc1cccc(C(=O)NNC(=O)c2cccc(F)c2)c1 — higher, 6.02%
- CCn1cc(C(=O)O)c(=O)c2c1N=C(C)CC2 — higher, -24%
- COc1ccccc1CNC(=O)c1ccc(SC)cc1OC — higher, 0.424%
- Cc1ccnc(NC(=O)c2ccoc2C)c1 — higher, 10.2%
- COc1cnn(-c2ccc([N+](=O)[O-])cc2)c(=O)c1Cl — higher, -1.22%
- O=C(Nc1ccc(S(=O)(=O)Nc2ccccn2)cc1)c1ccccc1 — higher, 1.38%
- CCCCn1c(N)c(N(CCC(C)C)C(=O)CC2OC(=O)c3ccccc32)c(=O)[nH]c1=O (centres undefined) — higher, 18%
- c1ccc2cc(OCCN3CCCC3)ccc2c1 — higher, -7.89%
- O=[N+]([O-])c1ccccc1OCCCCN1CCCCC1 — higher, 9.45%
- CN(Cc1ccc(F)cc1)C(=O)CN1C(=O)c2ccccc2S1(=O)=O — higher, 1.59%
- COc1ccc(Cc2nc3ccc(C(=O)NCC4CCOCC4)cc3o2)cc1OC — higher, 1.26%
- CCOC(=O)CN(C)Cc1c[nH]c2ccccc12 — higher, -2.54%
- COc1ccc(S(=O)(=O)NCc2cccnc2)cc1NC(=O)c1ccc(C)cc1 — higher, 3.55%
- COc1cc(C(=O)Nn2c(CC(C)C)nc3ccccc3c2=O)cc(OC)c1OC — higher, -6.04%
- Cc1ccc(NC(=O)c2cc(-c3ccc(C)o3)nc3ccccc23)nc1 — higher, -6.53%
- CC(=O)c1ccc(S(=O)(=O)Nc2ccc(-c3ccc4nncn4n3)cc2)cc1 — higher, -15.7%
- NC(=S)NN=C1CCCC(C(F)(F)F)C1 (centres undefined) — higher, -2.75%
- O=C(COC(=O)c1ccc(Br)o1)NC12CC3CC(CC(C3)C1)C2 — higher, 31%
- CCOc1cc(N2CCOCC2)c(OCC)cc1NC(=O)COc1cccc(Cl)c1 — higher, -3.98%
- CCOc1cc(N2CCOCC2)c(OCC)cc1NC(=O)COC(=O)[C@H](Cc1c[nH]c2ccccc12)NC(C)=O — higher, 9.35%
- COc1ccc(Cl)cc1NC(=O)CN1CCN(C(=O)N2CCOCC2)CC1 — higher, 24.5%
- CN(CC(=O)NCCc1ccc(S(N)(=O)=O)cc1)CC(=O)Nc1ccc(Cl)cc1 — higher, 12.9%
- COC(=O)NC1(C(F)(F)F)NC(=O)N(C2CCCCC2)C1=O (centres undefined) — higher, 0.437%
- CC(C)c1ccc(/C=C/C(=O)NCCCN2CCOCC2)cc1 — lower, -28.2%
- Cc1ccc(C(=O)NNC(=O)c2ccncc2)cc1S(=O)(=O)N1CCCCC1 — higher, -0.132%
- Cc1ccc(NC(=O)c2ccccn2)cc1S(=O)(=O)N1CCOCC1 — higher, 1.1%
- Cc1ccc(NC(=O)CCCNC(=O)c2ccc(Cl)cc2)cc1S(=O)(=O)N1CCCCC1 — higher, -11%
- Cc1ccc(Nc2nnc(SC(C)C(=O)NC3CC3)s2)cc1 (centres undefined) — higher, 11.7%
- COc1ccc2nc(/N=C(\N)NC(=O)Nc3ccccc3)nc(C)c2c1 — lower, -30.2%
- C=CCNC(=O)C1CC2c3ccccc3C1c1ccccc12 (centres undefined) — higher, 1.85%
- COc1cc2c(cc1OC)CN(CC(=O)Nc1ccc(F)cc1)CC2 — higher, -0.577%
- COc1cc(NC(=O)CSc2ccc(-c3cccnc3)nn2)cc(OC)c1 — higher, -7.05%
- CCOc1ccc(CC(=O)NCCS(=O)(=O)N2CCN(c3ccccc3)CC2)cc1 — higher, 12.2%
- O=C(NCc1cccnc1)c1cn(-c2ccccc2)nc1-c1cccs1 — higher, -14.5%
- CC(=O)C1=C(C)NC(C)=C(C(C)=O)C1c1cn(-c2ccccc2)nc1-c1cccs1 — higher, -21.3%
- CC[C@]12c3[nH]c4ccc(Cl)cc4c3CCN1C(=O)[C@@H](CC(=O)NCCCOC)C[C@@H]2C(=O)N1CCN(C(=O)c2ccco2)CC1 — higher, -1.78%
- CCCCCOc1ccc(CSC2=NCCN2)cc1[N+](=O)[O-] — lower, -35.4%
- CCCOc1ccc(Cn2ccnc2)cc1[N+](=O)[O-] — higher, 1%
- CCN(CC)CCn1c2ccc(Cl)cc2c2nc(C)sc21 — lower, -57.9%
- CC1CN(C(=S)SCC(=O)c2ccccc2)CC(C)O1 (centres undefined) — higher, -3.47%
- Cc1ccc(CNC(=O)C(=O)c2cn(CC(=O)N3CCCC3)c3ccccc23)cc1 — higher, -19.2%
- Cc1cc(NC(=O)CSc2nnc(-c3ccco3)n2N)no1 — lower, -29.8%
- O=C(COC(=O)c1cccc(Cl)c1)NC(=O)NCc1ccccc1 — higher, 4.11%
- COc1c(O)ccc2c1-c1c3c(cc4c1C(C2)N(C)CC4)OCO3 (centres undefined) — higher, 3.76%
- Cn1c(N)cc(=O)n(C)c1=S — higher, -7.14%
- O=C(NCc1nnc(SCC(=O)N2CCCCCC2)o1)c1ccc(F)cc1 — higher, -7.97%

Point of comparison: `CCOC(=O)C1CCN(C(=O)CN2C(=O)c3cccnc3Oc3ccc(C)cc32)CC1`, “activity change, negative = inhibition” value 17.4% [at 46.1 µM]. Against it:
- Cc1c(Cl)c([N+](=O)[O-])nn1CC(=O)NCCCN1CCOCC1 — lower, -0.45% [at 46.1 µM]
- CCOC(=O)N1CCC(N2Cc3cccc(C(=O)Nc4ccc(S(=O)(=O)N(CC)CC)cc4)c3C2=O)CC1 — higher, 21.7% [at 46.1 µM]
- Cc1cccnc1CC(C)NC(=O)c1cc(COc2cncc(Cl)c2)on1 (centres undefined) — lower, -5.56% [at 46.1 µM]
- CCCC(O)(c1ccccc1)C(c1ccccc1)c1ccccn1 (centres undefined) — lower, -15.5% [at 46.1 µM]
- O=C(c1ccc2c(c1)N(Cc1ccc(Cl)cc1)C(=O)c1ccccc1S2(=O)=O)N1CCCCC1 — lower, 13.1% [at 46.1 µM]
- O=C(c1ccc2c(c1)N(Cc1ccccc1)C(=O)c1ccccc1S2(=O)=O)N1CCCC1 — lower, -4.79% [at 46.1 µM]
- COC(=O)Cc1nc2c(N)nc(N)nc2[nH]c1=O — lower, -8.16% [at 46.1 µM]
- COc1ccc(Cl)cc1NC(=O)COC(=O)c1ccc(Br)o1 — lower, 4.51% [at 46.1 µM]
- CC1CN(CCOc2ccccc2[N+](=O)[O-])CC(C)O1 (centres undefined) — lower, -16.6% [at 46.1 µM]
- CC1CN(CCCOc2ccccc2-c2ccccc2)CC(C)O1 (centres undefined) — lower, -9.52% [at 46.1 µM]
- COc1ccc(C(=O)CC(=O)c2ccc(C)cc2)c(O)c1 — lower, 1.43% [at 46.1 µM]
- COc1ccc(N=C2C=CC(=O)O2)cc1 — lower, -4.62% [at 46.1 µM]
- O=C(COC(=O)Cc1c[nH]c2ccccc12)NCCc1ccccc1 — lower, -9.54% [at 46.1 µM]
- O=C(Nc1c2c(nc3ccccc13)CCCC2)c1ccccc1Br — lower, -4.15% [at 46.1 µM]
- CCOc1ccc(NC(=O)CSc2c3c(nc4ccccc24)CCCC3)cc1 — lower, 3.83% [at 46.1 µM]
- Cc1ccc(C(=O)O)c(NC=O)c1OCc1ccccc1 — lower, -16.2% [at 46.1 µM]
- Cc1[nH]c(C)c(S(=O)(=O)N2CCC(C)CC2)c1C(=O)N1CCCC1 — lower, 8.85% [at 46.1 µM]
- O=C(NC1(C(F)(F)F)N=C(c2ccccc2)N(C2CCCCC2)C1=O)c1ccccc1F (centres undefined) — lower, -21.3% [at 46.1 µM]
- C=CCOc1cccc(CNCc2cccnc2)c1 — lower, 15.2% [at 46.1 µM]
- COc1ccc(-c2nn(-c3ccccc3)cc2/C=C\C(=O)N2CCOCC2)cc1[N+](=O)[O-] — lower, 15.3% [at 46.1 µM]
- Cc1cc(F)ccc1NC(=S)NCCc1ccccc1 — lower, 6.16% [at 46.1 µM]
- O=C(Nc1cccc(Cl)c1Cl)c1ccccc1NC(=O)C1CC=CCC1C(=O)O (centres undefined) — lower, -14.1% [at 46.1 µM]
- O=S(=O)(Nc1ccccc1)c1ccc(NS(=O)(=O)c2cccs2)cc1 — lower, -21.5% [at 46.1 µM]
- CCOc1ccc2ccccc2c1/C=N/NC(=O)c1c(C)cc(C)[nH]c1=O — higher, 22% [at 46.1 µM]
- Cc1ccc(/C=C2\CCn3c2nc2cc(C(=O)O)ccc2c3=O)c(C)c1 — lower, -23.6% [at 46.1 µM]
- O=C(NNC(=O)C(O)c1ccccc1)NC1CCCCC1 (centres undefined) — lower, 15.9% [at 46.1 µM]
- O=C(OCCOCn1cc(Br)c(=O)[nH]c1=O)c1ccccc1 — lower, -4.74% [at 46.1 µM]
- C=CCn1c(=O)n(C)c2c(=O)n(C)c(=O)n(C)c21 — lower, 5.71% [at 46.1 µM]
- O=C1CC(c2ccccc2)C(=O)N2C(=O)CC(c3ccccc3)C(=O)N12 (centres undefined) — lower, 1.53% [at 46.1 µM]
- Cc1nc2ccccc2c(C(=O)O)c1-c1ccccn1 — lower, 17.2% [at 46.1 µM]
- O=C(COc1ccc([N+](=O)[O-])cc1Cl)Nc1ccc2[nH]c(=O)[nH]c2c1 — lower, -2.16% [at 46.1 µM]
- COc1ccc(OC)c(NC(=O)C2CCCN2S(=O)(=O)c2cccc3nsnc23)c1 (centres undefined) — lower, -13.2% [at 46.1 µM]
- COc1ccc(C2(c3ccc(OC)cc3)NC(=O)N(CC(=O)Nc3cc(C)on3)C2=O)cc1 — lower, -25.4% [at 46.1 µM]
- O=C(CSC(=S)N1CCOCC1)c1cc(Br)cc(Br)c1O — lower, 11.4% [at 46.1 µM]
- CC(C(=O)c1ccc(-c2ccccc2)cc1)[n+]1cccc(Br)c1 (centres undefined) — lower, -1.4% [at 46.1 µM]

For `COc1cc(SC)ccc1C(=O)Nc1cc(C)ccn1`, the Potency was 14.6 µM (active).
In the case of `O=C(c1ccc2c(c1)N(Cc1ccc(F)cc1)C(=O)c1ccccc1S2(=O)=O)N1CCN(c2ccccn2)CC1`, the Potency is reported as 5.01 µM (active) and 3.16 µM (active).
With `CC1CCCN(CCOCCOc2ccccc2-c2ccccc2)C1` (centres undefined) the Potency was 11.2 µM (active).
For `c1ccc(-c2ccccc2OCCN2CCCCC2)cc1`, the Potency was 14.6 µM (active).
In the case of `O=C(Cc1c[nH]c2ccccc12)OCCOC(=O)Cc1c[nH]c2ccccc12`, the Potency is reported as 18.3 µM (active).
For `Cc1cc(O)ccc1-c1cnc2ccccc2n1`, the Potency was “inactive”.
For `Cc1ccc(Nc2nc(-c3ccc(O)cc3O)cs2)nc1`, the Potency was 4.47 µM (active).
With `CCOc1cc(N2CCOCC2)c(OCC)cc1NC(=O)COc1cccc2cccnc12` the Potency was 4.47 µM (active).
With `Cc1ccc(Nc2c3c(nc4ccccc24)CCC3)cc1` the Potency was 11.2 µM (active).
For `O=C1NC(Nc2nc3ccccc3s2)(C(F)(F)F)C(=O)N1C1CCCCC1` (centres undefined), the Potency was 6.51 µM (active).
In the case of `O=C(/C=C/c1cn(-c2ccccc2)nc1-c1ccc2c(c1)OCCO2)NCCCN1CCOCC1`, the Potency is reported as 3.55 µM (active).
In the case of `Cc1ccc(NS(=O)(=O)c2cccs2)cc1S(=O)(=O)N1CCCCCC1`, the Potency is reported as 10 µM (active).
For `COc1ccccc1C(=O)Nc1ccc(C)c(S(=O)(=O)N2CCCCC2)c1`, the Potency was 8.91 µM (active).
In the case of `Cc1nc(/N=C(\N)NC(=O)NC2CCCCC2)nc2ccccc12`, the Potency is reported as 7.94 µM (active).
For `CC[C@H]1CN2CCc3cc(OC)c(OC)cc3[C@@H]2C[C@@H]1C[C@H]1NCCc2cc(OC)c(OC)cc21`, the Potency was 224 nM (active) and 326 nM (active) and 103 nM (active).
For `O=C(O)c1ccc(N/N=C/c2cn(-c3ccccc3)nc2-c2cccs2)cc1`, the Potency was 4.47 µM (active).
With `CCCCOc1ccc(CSC(=N)N)cc1[N+](=O)[O-]` the Potency was 14.1 µM (active).
With `CCN(CC)CCCC(C)n1c2nc(=O)[nH]c(=O)c-2nc2cc(Cl)ccc21` (centres undefined) the Potency was 5.62 µM (active).
For `O=C(CSC(=S)N1CCOCC1)c1ccccc1`, the Potency was 7.31 µM (active).
With `COc1ccc2c(c1O)-c1cccc3c1[C@@H](C2)N(C)CC3` the Potency was 1 µM (active).

With `CC(=O)OC[C@H]1O[C@H](CCO/N=C(\C)CCN2CCCCc3nc(C)c(C)cc32)C=C[C@@H]1OC(C)=O` the “activity change, negative = inhibition” value was 16.2% [at 14.2 µM].
